# Reference: PubChem BioAssay (NCATS)
# Records with an inconclusive call do not appear. A number with no mark means an inactive call. Activity calls are given as the source filed them. Calls come from the whole dose curve; as a rule, active = well fitted curve in the direction sought with a large enough effect; inconclusive = small, poorly fitted or top-dose-only effect, or another doubt; inactive = no such curve, though single readings can be large; an effect the other way counts as inactive or inconclusive.
# Key:
# [1] = qHTS of pediatric cancer cell lines to identify multiple opportunities for drug repurposing: Primary screen for BT-12 cells (AID 1347101); note: nearly all actives have a fitted effect of over 25% in size; note: potency is the fitted concentration of half-maximal effect
# Summary of the method: (§1)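 Cells (500-1,000/well) rested 5 h, then received compounds for 48 h; metabolically active cells were measured by CellTiter-Glo luminescence. Final concentrations spanned up to 46 µM (MIPE, 11-point) or 0.59 nM-46 µM (NPC, 8-point) in primary screens, 11-point in follow-ups.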
# [2] = qHTS of pediatric cancer cell lines to identify multiple opportunities for drug repurposing: Primary screen for Rh18 cells (AID 1347102); note: nearly all actives have a fitted effect of over 65% in size; note: potency is the fitted concentration of half-maximal effect
# Summary of the method: (§2)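 Cells (500-1,000/well) in growth media were settled 5 h at 37 degrees C, then given compounds for 48 h. Viability was read as CellTiter-Glo luminescence. Primary runs used MIPE at 11 points (0.78 nM-46 µM) and NPC at 8 points (0.59 nM-46 µM); follow-ups used 11 points.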
# [3] = qHTS of pediatric cancer cell lines to identify multiple opportunities for drug repurposing: Primary screen for OHS-50 cells (AID 1347103); note: nearly all actives have a fitted effect of over 40% in size; note: potency is the fitted concentration of half-maximal effect
# Summary of the method: as §1
# [4] = qHTS of pediatric cancer cell lines to identify multiple opportunities for drug repurposing: Primary screen for RD cells (AID 1347104); note: nearly all actives have a fitted effect of over 55% in size; note: potency is the fitted concentration of half-maximal effect
# Summary of the method: (§3)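 Phenotypic viability qHTS, 48 h compound exposure, CellTiter-Glo luminescence read-out; multi-concentration dosing so that potency and efficacy derive directly from the primary screen's curves.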
# [5] = qHTS of pediatric cancer cell lines to identify multiple opportunities for drug repurposing: Primary screen for MG 63 (6-TG R) cells (AID 1347105); note: nearly all actives have a fitted effect of over 50% in size; note: potency is the fitted concentration of half-maximal effect
# Summary of the method: as §3
# [6] = qHTS of pediatric cancer cell lines to identify multiple opportunities for drug repurposing: Confirmatory screen for SK-N-MC cells (AID 1347111);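 note: cells exposed to compound for 48 h before the readout; nearly all actives have a fitted effect of over 70% in size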; note: potency is the fitted concentration of half-maximal effect
# Summary of the method: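 Metabolically active cells were quantified by ATP-dependent luminescence (CellTiter-Glo, 15 min at room temperature) following 48 h treatment. Cells had been plated at 500-1,000 per well and settled for 5 h beforehand.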
# [7] = qHTS of pediatric cancer cell lines to identify multiple opportunities for drug repurposing: Confirmatory screen for BT-12 cells (AID 1347112); note: nearly all actives have a fitted effect of over 55% in size; note: potency is the fitted concentration of half-maximal effect
# Summary of the method: as §2
# [8] = qHTS of pediatric cancer cell lines to identify multiple opportunities for drug repurposing: Confirmatory screen for LAN-5 cells (AID 1347113); note: nearly all actives have a fitted effect of over 65% in size; note: potency is the fitted concentration of half-maximal effect
# Summary of the method: as §2
# [9] = qHTS of pediatric cancer cell lines to identify multiple opportunities for drug repurposing: Confirmatory screen for DAOY cells (AID 1347114); note: nearly all actives have a fitted effect of over 65% in size; note: potency is the fitted concentration of half-maximal effect
# Summary of the method: (§4)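 Viability measured as metabolically active cells via CellTiter-Glo luminescence following 48 hours of compound exposure, 11-point dilutions in confirmatory testing. 500-1,000 cells/well plated 5 hours before dosing; controls were DMSO and 2.3 µM bortezomib.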
# [10] = qHTS of pediatric cancer cell lines to identify multiple opportunities for drug repurposing: Confirmatory screen for SJ-GBM2 cells (AID 1347116); note: nearly all actives have a fitted effect of over 60% in size; note: potency is the fitted concentration of half-maximal effect
# Summary of the method: as §4
# [11] = qHTS of pediatric cancer cell lines to identify multiple opportunities for drug repurposing: Confirmatory screen for TC32 cells (AID 1347118);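 note: cells exposed to compound for 48 h before the read; nearly all actives have a fitted effect of over 65% in size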; note: potency is the fitted concentration of half-maximal effect
# Summary of the method: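 Luminescent ATP read-out (CellTiter-Glo) of metabolically active TC32 cells after 48 h exposure. Concentration-response curves came from 11-point (MIPE, 0.78 nM–46 µM) or 8-point (NPC, 0.59 nM–46 µM) primary titrations; follow-up used 11 points.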
# [12] = qHTS of pediatric cancer cell lines to identify multiple opportunities for drug repurposing: Confirmatory screen for MG 63 (6-TG R) cells (AID 1347119); note: nearly all actives have a fitted effect of over 55% in size; note: potency is the fitted concentration of half-maximal effect
# Summary of the method: as §2
# [13] = qHTS of pediatric cancer cell lines to identify multiple opportunities for drug repurposing: Confirmatory screen for control Hh wild type fibroblast cells (AID 1347121); note: nearly all actives have a fitted effect of over 70% in size
# Summary of the method: as §2
# [14] = qHTS of pediatric cancer cell lines to identify multiple opportunities for drug repurposing: Primary screen for control Hh wild type fibroblast cells (AID 1347106);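 note: a drop in luminescence marks cytotoxicity and a rise apparent proliferation; nearly all actives have a fitted effect of over 55% in size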
# Summary of the method: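 Viability after 48 h compound treatment at 37C, 500-1,000 cells/well, read as ATP luminescence with CellTiter-Glo. Primary screens used 11-point (MIPE, 0.78 nM-46 µM) or 8-point (NPC, 0.59 nM-46 µM) final concentrations; follow-up screens used 11-point dilutions.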
# [15] = qHTS of pediatric cancer cell lines to identify multiple opportunities for drug repurposing: Confirmatory screen for NB1643 cells (AID 1347109); note: nearly all actives have a fitted effect of over 45% in size; note: potency is the fitted concentration of half-maximal effect
# Summary of the method: as §2
# [16] = qHTS of pediatric cancer cell lines to identify multiple opportunities for drug repurposing: Confirmatory screen for A673 cells (AID 1347110); note: potency is the fitted concentration of half-maximal effect
# Summary of the method: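 Concentration-response curves came straight from titrations: 11 points (0.78 nM to 46 µM) for MIPE and several concentrations (0.59 nM to 46 µM) for NPC in primary, 11 points in follow-up. Readout: ATP luminescence at 48 h.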
# [17] = qHTS of pediatric cancer cell lines to identify multiple opportunities for drug repurposing: Confirmatory screen for NB-EBc1 cells (AID 1347115);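 note: cells exposed to compound for 48 h before the viability read; nearly all actives have a fitted effect of over 45% in size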; note: potency is the fitted concentration of half-maximal effect
# Summary of the method: as §2
# [18] = qHTS of pediatric cancer cell lines to identify multiple opportunities for drug repurposing: Confirmatory screen for BT-37 cells (AID 1347117); conditions: BT-37 pediatric cancer cells, viability; activity change, negative = cytotoxic: at 45.9 µM (top of the series); note: nearly all actives have a fitted effect of over 55% in size; note: potency is the fitted concentration of half-maximal effect
# Summary of the method: as §2
# [19] = qHTS of pediatric cancer cell lines to identify multiple opportunities for drug repurposing: Primary screen for Rh30 cells (AID 1347107); note: nearly all actives have a fitted effect of over 75% in size; note: potency is the fitted concentration of half-maximal effect
# Summary of the method: as §2
# [20] = qHTS of pediatric cancer cell lines to identify multiple opportunities for drug repurposing: Primary screen for Rh41 cells (AID 1347108); note: nearly all actives have a fitted effect of over 70% in size; note: potency is the fitted concentration of half-maximal effect;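 for activity change, negative = cytotoxic: luminescence drop marks cytotoxic hits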
# Summary of the method: as §3
Structure (SMILES),Potency [1],Potency [2],Potency [3],Potency [4],Potency [5],Potency [6],Potency [7],Potency [8],Potency [9],Potency [10],Potency [11],Potency [12],Potency [13],Potency [14],Potency [15],Potency [16],Potency [17],Potency [18],Potency [19],Potency [20]
CC(C)NC[C@@H](C(=O)N1CCN(c2ncnc3c2[C@H](C)C[C@H]3O)CC1)c1ccc(Cl)cc1,24.3 µM (active),5.9 µM (active),0.193 µM (active),1.18 µM (active),3.72 µM (active),2.93 µM (active),inactive,2.93 µM (active),inactive,inactive,4.14 µM (active),11.7 µM (active),inactive,–,–,–,–,–,–,–
Cc1[nH]c(C=C2C(=O)Nc3ccccc32)c(C)c1CCC(=O)O,7.69 µM (active),23.5 µM (active),1.22 µM (active),18.7 µM (active),–,inactive,inactive,inactive,inactive,–,inactive,inactive,inactive,inactive,inactive,inactive,inactive,inactive,–,–
CCC(C(=O)O)C1CCC(C)C(C(C)C(O)C(C)C(=O)C(CC)C2OC3(C=CC(O)[C@@]4(CC[C@](C)(C5CC[C@@](O)(CC)C(C)O5)O4)O3)C(C)CC2C)O1 (stereo partly specified),0.385 µM (active),5.9 µM (active),0.432 µM (active),4.18 µM (active),18.7 µM (active),inactive,–,1.17 µM (active),3.29 µM (active),–,inactive,inactive,–,–,1.17 µM (active),5.85 µM (active),–,inactive,inactive,–
Cc1cnc(NC(=O)Nc2cc(Br)c(C)cc2OC[C@@H]2CNCCO2)cn1,inactive,inactive,1.37 µM (active),inactive,–,–,–,–,–,–,–,–,–,–,–,–,–,–,–,inactive
COc1ccc(Nc2cc(-c3cnc(N)nc3)nc(N3CCOCC3)n2)cn1,21.7 µM (active),6.62 µM (active),0.385 µM (active),4.18 µM (active),3.72 µM (active),6.57 µM (active),–,2.33 µM (active),–,2.61 µM (active),3.69 µM (active),1.31 µM (active),inactive,–,8.27 µM (active),9.27 µM (active),–,10.4 µM (active),5.9 µM (active),2.96 µM (active)
CC(Cc1ccc(O)c(O)c1)(NN)C(=O)O (stereo unspecified),inactive,inactive,inactive,–,inactive,–,–,–,–,–,–,–,–,inactive,–,–,–,–,–,–
CO[C@@H]1[C@@H](O)[C@H](O)[C@@H](n2c3c(Cl)cccc3c3c4c(c5c6cccc(Cl)c6[nH]c5c32)C(=O)NC4=O)O[C@@H]1CO,1.37 µM (active),2.09 µM (active),0.306 µM (active),2.64 µM (active),–,0.928 µM (active),4.65 µM (active),1.65 µM (active),–,5.22 µM (active),0.737 µM (active),1.31 µM (active),inactive,inactive,1.85 µM (active),0.827 µM (active),1.47 µM (active),0.827 µM (active),–,2.35 µM (active)
Cc1noc(-c2ccc(CSCCC(=O)O)cc2)c1NC(=O)OC(C)c1ccccc1Cl (stereo unspecified),inactive,inactive,inactive,inactive,–,–,–,–,–,–,–,–,–,inactive,–,–,–,–,inactive,inactive
CC(C=CC1=C(C)CCCC1(C)C)=CC=CC(C)=CC(=O)Nc1ccc(O)cc1,12.5 µM (active),42.9 µM (active),17.7 µM (active),34 µM (active),27 µM (active),2.4 µM (active),–,6.03 µM (active),33.9 µM (active),2.4 µM (active),2.14 µM (active),42.7 µM (active),–,–,42.7 µM (active),0.38 µM (active),13.5 µM (active),38 µM (active),–,7.62 µM (active)
C[C@@]12C(=O)OC(=O)[C@@]1(C)C1CCC2O1,8.63 µM (active),1.87 µM (active),2.43 µM (active),5.9 µM (active),1.87 µM (active),6.57 µM (active),–,–,2.61 µM (active),6.57 µM (active),3.69 µM (active),1.47 µM (active),–,–,3.29 µM (active),9.27 µM (active),2.08 µM (active),2.08 µM (active),–,3.72 µM (active)
COc1cccc2c1C(=O)c1c(O)c3c(c(O)c1C2=O)C[C@@](O)(C(=O)CO)C[C@@H]3O[C@H]1C[C@H](N)[C@@H](O)[C@H](C)O1,0.685 µM (active),0.469 µM (active),0.611 µM (active),0.935 µM (active),1.48 µM (active),0.165 µM (active),–,0.165 µM (active),1.47 µM (active),0.737 µM (active),0.131 µM (active),–,–,–,0.165 µM (active),0.293 µM (active),–,0.117 µM (active),inactive,0.662 µM (active)
Nc1ccn(C2CO[C@H](CO)O2)c(=O)n1 (stereo partly specified),inactive,inactive,inactive,inactive,–,–,–,–,–,–,–,–,–,inactive,–,–,–,–,inactive,inactive
